Data as given in PubChem BioAssay (NCATS).
“And” between values parts separate entries of the source, which are not always exact repeats. Equal entries are not always repeated. Results filed as inconclusive are left out. The source made the active and inactive calls. Unless noted, calls come from the whole dose curve; as a rule, active = well fitted curve in the direction sought with a large enough effect; inconclusive = small, poorly fitted or top-dose-only effect, or another doubt; inactive = no such curve, though single readings can be large; an effect the other way counts as inactive or inconclusive.

Legend:
[1] = molecular target: Cellular tumor antigen p53 (Homo sapiens) (UniProt P04637); test: Primary qHTS for small molecule compounds that upregulate eGFP-tagged delta133p53alpha (in N-terminal) cells. (AID 2060322); settings: NCI-H358 eGFP-delta133p53alpha fluorescence, 24 h; activation: hits give high values;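 note: cells pre-induced with doxycycline then dosed without doxycycline; series mostly up to about 56 µM; 0% = DMSO vehicle and 100% = reference activator; nearly all actives have a fitted effect of over 75% in size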
Sequence of Cellular tumor antigen p53 (Homo sapiens) (P04637 whole entry, looked up, the tested form may be a part): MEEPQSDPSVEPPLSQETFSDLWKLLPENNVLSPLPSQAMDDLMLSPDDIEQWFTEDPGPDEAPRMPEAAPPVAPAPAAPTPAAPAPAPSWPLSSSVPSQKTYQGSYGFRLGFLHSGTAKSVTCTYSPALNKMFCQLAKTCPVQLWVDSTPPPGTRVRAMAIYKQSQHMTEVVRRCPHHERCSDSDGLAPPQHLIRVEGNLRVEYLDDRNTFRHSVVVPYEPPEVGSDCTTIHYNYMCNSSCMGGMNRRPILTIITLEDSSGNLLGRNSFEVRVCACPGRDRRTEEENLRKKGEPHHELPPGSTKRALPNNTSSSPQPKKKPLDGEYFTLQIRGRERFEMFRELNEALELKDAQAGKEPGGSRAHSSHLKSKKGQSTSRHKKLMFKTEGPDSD
Outline: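 NCI-H358 cells pre-induced 24 h with 10 ng/ml doxycycline for eGFP-delta133p53alpha, plated dox-free and exposed 24 h at 37C to titrated compounds. Fixed, Hoechst-stained; gated GFP peak intensity by laser scanning cytometry, normalized to DMSO (0%) and 57.5 uM 5-azacytidine (100%).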

[2] = molecular target: Cellular tumor antigen p53 (Homo sapiens) (UniProt P04637); test: Primary qHTS for small molecule compounds that upregulate eGFP-tagged delta133p53alpha (in C-terminal) cells. (AID 2060324);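 note: 0% = DMSO wells and 100% = 57.5 µM 5-azacytidine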
Outline: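 Doxycycline (100 ng/ml, 24 h) first induced the eGFP fusion in NCI-H358 C-terminal-tag cells. Washed-out cells then received titrated compounds for 24 h at 37 °C before paraformaldehyde fixation, Hoechst staining and cytometric GFP quantification.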

[3] = molecular target: Retinaldehyde dehydrogenase 3 (Homo sapiens) (UniProt P47895); test: qHTS for Inhibitors of the Aldehyde Dehydrogenase Family (ALDH1A3) Validation screen (AID 2061312); note: % is set by controls: 0 for no effect and ±100 for the full control effect; nearly all actives have a fitted effect of over 45% in size
[4] = molecular target: Aldehyde dehydrogenase, mitochondrial (Homo sapiens) (UniProt P05091); test: qHTS for Inhibitors of the Aldehyde Dehydrogenase Family (ALDH2) Validation screens (AID 2061302; active = well fitted inhibition curve with a large enough effect; title and protocol of this record describe different tests;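 note: plate controls were DMSO vehicle for no effect and maximal DPI positive control response for full effect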)
[5] = molecular target: Aldehyde dehydrogenase, mitochondrial (Homo sapiens) (UniProt P05091); test: qHTS for Inhibitors of the Aldehyde Dehydrogenase Family (ALDH2) Confirmatory screens (AID 2061303; active = well fitted inhibition curve with a large enough effect; title and protocol of this record describe different tests; note: % is set by controls: 0 for no effect and ±100 for the full control effect; nearly all actives have a fitted effect of over 45% in size)
[6] = molecular target: Retinaldehyde dehydrogenase 3 (Homo sapiens) (UniProt P47895); test: qHTS for Inhibitors of the Aldehyde Dehydrogenase Family (ALDH1A3) Confirmatory screens (AID 2061311); note: nearly all actives have a fitted effect of over 60% in size; note: potency is the fitted concentration of half-maximal effect
[7] = molecular target: Aldehyde dehydrogenase 1A1 (Homo sapiens) (UniProt P00352); test: qHTS for Inhibitors of the Aldehyde Dehydrogenase Family (ALDH1A1) Confirmatory screens (AID 2061316); note: % is set by controls: 0 for no effect and ±100 for the full control effect; nearly all actives have a fitted effect of over 65% in size
[8] = qHTS for Inhibitors of the Aldehyde Dehydrogenase Family (ALDH1A2, ALDH1A3, ALDH2, ALDH3A1) (AID 2061307); note: % is set by controls: 0 for no effect and ±100 for the full control effect; nearly all actives have a fitted effect of over 50% in size
[9] = BET inhibitor-based combinations targeting novel dependencies in MECOM-rearranged (r) AML: SET-2 cell line (AID 2202231); settings: SET-2 AML cells viability, CellTiter-Glo luminescence, 48 h; viability: hits give low values, series mostly up to about 46 µM;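 note: plate controls were DMSO treated cells for no effect and wells without cells for full effect; nearly all actives have a fitted effect of over 35% in size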
Outline: (§1)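 500 cells/well; 11-pt dose curve; 48 h, standard incubator; CellTiter-Glo luminescence after 15 min RT; DMSO/empty-well normalization; AUC plus Z-AUC (mean-centered within each line).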

[10] = BET inhibitor-based combinations targeting novel dependencies in MECOM-rearranged (r) AML: OCI-AML3 cell line (AID 2202232); settings: Potency: OCI-AML3 viability; note: nearly all actives have a fitted effect of over 35% in size; note: potency is the fitted concentration of half-maximal effect
Outline: as §1

[11] = BET inhibitor-based combinations targeting novel dependencies in MECOM-rearranged (r) AML: HNT-34 cell line (AID 2202234); note: nearly all actives have a fitted effect of over 35% in size; note: potency is the fitted concentration of half-maximal effect
Outline: (§2)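 Cells were plated at 500 per well and exposed to each drug across an 11-point dose range for 48 hr at standard incubator conditions. Viability was read by CellTiter-Glo luminescence, and activity was expressed as AUC and per-cell-line Z-transformed AUC.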

[12] = BET inhibitor-based combinations targeting novel dependencies in MECOM-rearranged (r) AML: UCSD-AML1 cell line (AID 2202235); note: nearly all actives have a fitted effect of over 40% in size; note: potency is the fitted concentration of half-maximal effect
Outline: as §2

[13] = BET inhibitor-based combinations targeting novel dependencies in MECOM-rearranged (r) AML: AML-191 cell line (AID 2202236;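 note: plate controls were vehicle wells for no effect and wells without cells for full effect; nearly all actives have a fitted effect of over 35% in size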)
Outline: as §1

[14] = BET inhibitor-based combinations targeting novel dependencies in MECOM-rearranged (r) AML: AML-194 cell line (AID 2202237;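 note: plate controls were vehicle wells for no effect and wells without cells for full effect; nearly all actives have a fitted effect of over 40% in size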)
Outline: as §1

[15] = BET inhibitor-based combinations targeting novel dependencies in MECOM-rearranged (r) AML: MV-4-11 cell line (AID 2202233); note: potency is the fitted concentration of half-maximal effect; nearly all actives have a fitted effect of over 45% in size
Outline: as §2

[16] = molecular target: Aldehyde dehydrogenase, mitochondrial (Homo sapiens) (UniProt P05091); test: qHTS for Inhibitors of the Aldehyde Dehydrogenase Family (ALDH2) Primary screen (AID 2061308);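 note: plate controls were vehicle for no effect and reference inhibitor for full effect; nearly all actives have a fitted effect of over 55% in size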
[17] = molecular target: Retinal dehydrogenase 2 (Homo sapiens) (UniProt O94788); test: qHTS for Inhibitors of the Aldehyde Dehydrogenase Family (ALDH1A2) Confirmation screens (AID 2061314); note: potency is the fitted concentration of half-maximal effect; nearly all actives have a fitted effect of over 65% in size
[18] = molecular target: Retinaldehyde dehydrogenase 3 (Homo sapiens) (UniProt P47895); test: qHTS for Inhibitors of the Aldehyde Dehydrogenase Family (ALDH1A3) Primary screen (AID 2061315);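 note: plate controls were DMSO vehicle for no effect and reference inhibitor for full effect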

CCN(CC)C(C)CN1c2ccccc2Sc2ccccc21 (stereo unspecified)
inactive: activation [1] -8.47% and -0.322% | Potency [2] | Potency [3]

CN1CCN(C2=Nc3ccccc3Oc3ccc(Cl)cc32)CC1
inactive: activation [1] -10% and -16.8% | Potency [2] | Potency [3]

S=c1[nH]c(-c2ccccc2)cn1-c1ccccc1
inactive: activation [1] -21.8% | Potency [2] | Potency [3]

Cc1cc2c(cc1Cl)N(C(=O)Nc1ccc(Oc3cccnc3C)nc1)CC2
inactive: activation [1] -71.3% | Potency [4]

CN(C)C/C=C(/c1ccc(Br)cc1)c1cccnc1
inactive: activation [1] -2.82% and -52.8% | Potency [2] | Potency [5] | Potency [6] | Potency [7]

Clc1ccc2c(N3CCN(CCCN4CCN(c5ccnc6cc(Cl)ccc56)CC4)CC3)ccnc2c1
inactive: activation [1] 26.5% | Potency [2] | Potency [8] | viability [9] 76.4% | Potency [10] | Potency [11] | Potency [12] | Potency [13] | Potency [14]

N#C/C(=C\c1ccc(O)c(O)c1)C(=O)NCCCNC(=O)/C(C#N)=C/c1ccc(O)c(O)c1
inactive: activation [1] -33.4% | Potency [2]
active: Potency [6] 2.83 µM

C[C@](N)(Cc1ccc(O)c(O)c1)C(=O)O
inactive: activation [1] 3.95% and 1.83% and 6.56% | Potency [2] | Potency [10] | Potency [12] | Potency [14]

CC1=C(/C=C/C(C)=C/C=C/C(C)=C/C(=O)O)C(C)(C)CCC1
inactive: activation [1] 11.9% and -12.6% | Potency [2] | viability [9] 106% | Potency [12] | Potency [14]
active: Potency [10] 7.42 µM | Potency [15] 0.59 µM

Cc1cccc(C2CN(C)CCc3c2cc(O)c(O)c3Cl)c1 (stereo unspecified)
inactive: activation [1] -49.3% | Potency [4]

O=c1cc(-c2ccc(O)cc2)oc2cc(O)cc(O)c12
inactive: activation [1] -19.8% and -40.1% | Potency [4] | Potency [3]

CN(C)c1cc2c(Nc3ccc4c(cnn4Cc4ccccc4)c3)ncnc2cn1
inactive: activation [1] -35.7% | Potency [4] | Potency [5] | Potency [16] | Potency [3] | Potency [18] | Potency [7]
active: Potency [6] 10 µM | Potency [17] 0.283 µM

CCOC(=O)CSc1nc2c(sc3ccccc32)c(=O)n1CCCN1CCCC1
inactive: activation [1] 2.86% | Potency [4] | Potency [16] | Potency [3] | Potency [18]

CN1C2CCC1CC(OC(=O)C(O)c1ccccc1)C2 (stereo unspecified)
inactive: activation [1] 8.16% | Potency [4]

OCCN1CCN(CCCN2c3ccccc3Sc3ccc(Cl)cc32)CC1
inactive: activation [1] -6.69% and -35.6% | Potency [4] | Potency [3]

O=C(O)CCc1nc(-c2ccccc2)c(-c2ccccc2)o1
inactive: activation [1] -3.34% and -25.4% | Potency [4] | Potency [16] | Potency [3] | Potency [18]

COC(=O)C1=C(C)NC(C)=C(C(=O)OC(C)(C)CN(C)CCC(c2ccccc2)c2ccccc2)C1c1cccc([N+](=O)[O-])c1 (stereo unspecified)
inactive: activation [1] 17.5% | Potency [4] | Potency [3]

COc1cc2ncnc(Nc3cccc(Cl)c3)c2cc1OC
active: Potency [15] 8.33 µM | Potency [11] 13.2 µM | Potency [12] 18.6 µM
inactive: activation [1] 23.2% and -41% | Potency [4] | Potency [16] | Potency [3] | Potency [18]

N=C(N)SCCc1cnc[nH]1
inactive: activation [1] -28.5% | Potency [4]

COC1=C(OC)C(=O)c2ccccc2C1=O
active: Potency [6] 0.712 µM | Potency [17] 2.52 µM
inactive: activation [1] -31% | Potency [4] | Potency [5] | Potency [8]

Cc1nn(-c2ccccc2)c(C)c1/C=N/N1CCN(Cc2ccccc2)CC1
inactive: activation [1] -13.7% and -4.24% | Potency [4] | Potency [16] | Potency [3] | Potency [18]

O=[N+]([O-])c1ccc(-c2nc(-c3ccc(F)cc3)c(-c3ccncc3)[nH]2)cc1
inactive: activation [1] 47.4% | Potency [4] | Potency [16] | Potency [3] | Potency [18] | viability [9] 106% | Potency [10] | Potency [11] | Potency [12] | Potency [13] | Potency [14]
active: Potency [15] 16.6 µM

N[C@@H](CC(=O)O)C(=O)O
inactive: activation [1] -3.52% | Potency [4] | Potency [3]

Cc1c(O)cccc1C(=O)N[C@@H](CSc1ccccc1)[C@H](O)CN1C[C@H]2CCCC[C@H]2C[C@H]1C(=O)NC(C)(C)C
inactive: activation [1] -0.838% | Potency [4] | Potency [3]
